From PubChem BioAssay
This excerpt belongs to a sample that is enriched for hits.
Tg IFNy HTS: blocks Toxoplasma gondii growth in the presence of IFN-gamma | Toxoplasma gondii growth in IFN-gamma-treated host cells; active compounds read low | activity change, negative = inhibition, % (no concentration beside the values) | 69,000 compounds, 3.8% hits; in the data active = activity change below about -70%, passing the limit was not always enough;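 note: host cells are HeLa cells infected with Toxoplasma gondii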
Numbers stand for hits; – = inactive; ! = not active in a repeat.

SMILES | Tg IFNy HTS
CC(C)Cc1ncc2c(n1)CN(C(=O)C1COC(=O)N1)C2 (stereo not given) | –
CC(C)CN1C(=O)CCc2cc(NS(=O)(=O)c3ccc(F)c(Cl)c3)ccc21 | -87.2
CCOc1ccc(Nc2nc(N)nc(CN3CCN(C)CC3)n2)cc1 | –
COc1ccc(OC)c(CC(=O)N2CCC(c3nc(C)ncc3-c3ccncc3)CC2)c1 | –
O=C(Cn1c(=O)ccc2cc(S(=O)(=O)N3CCCC3)ccc21)N1CC=C(c2ccccc2)CC1 | –
Cc1cc(C)n(-c2cccc(CN(Cc3ccccc3)Cc3ccncc3)c2)n1 | –
Clc1ccc(-n2ncc3c(NC4CCCCCCCCCCC4)ncnc32)cc1 | –
CCN(Cc1cc2ccc(OC)cc2[nH]c1=O)Cc1nccn1C | –
Cn1cnc(C(=O)N2CCC3(CC(Oc4cccnc4)CO3)C2)c1 (stereo not given) | –
CC(C)N1CCCn2c(nc(CNC(=O)c3cccn3C)cc2=O)C1 | –
COc1cc(C(=O)N2CCC(c3n[nH]c(=O)n3-c3ccccc3)CC2)ccn1 | –
CCN(CC)c1ncnc2c1cnn2-c1ccccc1 | –
Cc1ccc(C(=O)NCCc2csc(-c3ccc(C(F)(F)F)cc3)n2)cc1 | –
CC12C(=O)OC(=O)C1(C)C1CCC2O1 (stereo not given) | -86
COc1cccc(CNC(=O)c2nc(-c3ccc(C)cc3)n3c2CCCCC3)c1 | -108
CN(C)c1ccc(C(=O)c2ccccc2)cc1 | –
COc1ccc2n[nH]c(CN3CCN(c4ncnc5ccccc45)CC3)c2c1 | –
CN(C)c1ccc(NC(=O)c2cccs2)cc1 | –
COc1cccc(S(=O)(=O)N(C)C[C@@H]2OCc3ccccc3-c3c(n(C)c4ccccc34)C(=O)N([C@@H](C)CO)C[C@@H]2C)c1 | –
CCc1ccccc1NC(=O)c1c(O)c2cccnc2[nH]c1=O | –
CCN1c2cc(C)ccc2-n2cccc2C12CCN(C(=O)NCc1ccccc1)CC2 | –
CCc1nc(OCC(=O)NCc2ccc3c(c2)OCO3)c2ccccc2n1 | –
COc1ccccc1OCCOc1ccc(N)cc1 | –
CN1CC(=O)N(CC(=O)N2CCOC(c3ccc(Cl)c(Cl)c3)C2)C1=O (stereo not given) | –
COc1ccc(Cl)cc1C(=O)Nc1ccc(-c2nc(Cn3cc(C)cn3)c(C)o2)cc1 | –
SMILES | Tg IFNy HTS
Cc1oc(-c2ccc(F)cc2)nc1C(=O)Nc1cccc(-n2cnnc2)c1 | –
Cc1cnn(Cc2nc(-c3ccc(NC(=O)c4ccc(F)cc4F)cc3)oc2C)c1 | –
COc1cc([C@@H]2c3cc4c(cc3[C@H](O)[C@H]3COC(=O)[C@H]23)OCO4)cc(OC)c1OC | -76!
O=S(=O)(c1ccccc1)N1CC2CN(Cc3ccc(Cl)cc3)C2C1 (stereo not given) | -105.6
COc1ccc(NC(=O)N2CCC(c3nc(C(=O)N(C)C)c(C)o3)CC2)c(C)c1 | –
COc1cccc(-c2nc(Cn3ccn4nc(-c5ccc(Cl)cc5)cc4c3=O)c(C)o2)c1OC | –
O=C(Cn1c(=O)cc(C(=O)N2CCCCC2)c2ccccc21)NCc1ccc2c(c1)OCO2 | –
CN(Cc1noc2c1CCCC2)C(=O)c1cn[nH]n1 | –
N#Cc1c(SCC(=O)c2cc3ccccc3o2)nc2c(c1C(F)(F)F)CCCC2 | –
CC(c1nccs1)N(C)C(=O)c1ccccc1N1CCOCC1 (stereo not given) | –
CC(=O)c1ccc(OCC(O)CN2CCN(C(c3ccccc3)c3ccccc3)CC2)cc1 (stereo not given) | –
Cc1nc(CN2C(=O)C[C@H]3[C@H]2CCN3C(=O)C2CCOCC2)cs1 | –
CCOC(=O)c1sc(NC(=O)CSc2n[nH]c(-c3ccccn3)n2)c(C#N)c1C | -107.6
COc1ccc(CNC(=O)c2nc3c(s2)CCN(C(C)=O)CC3)cc1 | –
C=CCn1c2c(ccc1=O)CC(NC(=O)Cc1cccs1)CC2 (stereo not given) | –
COc1cc(CNCCc2ccc(S(N)(=O)=O)cc2)ccc1OCc1cccs1 | –
N#Cc1cccc(-c2ccc(C3[C@@H]4CN(Cc5ccccc5)C[C@H]3N4)cc2)c1 (stereo not given in full) | –
CCSc1nc(CC(=O)N2CCCCC2C(=O)O)cs1 (stereo not given) | –
CC(=O)Nc1cc(OC(C)=O)c2nonc2c1OC(C)=O | -75.1
CO[C@@H]1CN(C)C(=O)c2ccc(NC(=O)c3nc4ccccc4s3)cc2OC[C@@H](C)N(Cc2cccnc2)C[C@@H]1C | -112
Cc1nnc(-c2ccc3ccn(CC(=O)NCc4ccccn4)c3c2)o1 | –
CCc1ccc(CNC(=O)c2nc(Nc3cccc(C)c3)c3ccccc3n2)cc1 | -98
COCCNC(=O)c1ccc(-c2nc(CN3CCN(c4ccccc4)CC3)c(C)o2)cc1 | –
COc1cc(OC)c(NC(=O)NCC(c2cccnc2)c2c[nH]c3ccccc23)cc1Cl (stereo not given) | –
C[C@H]1CN([C@@H](C)CO)C(=O)c2cccc(NS(=O)(=O)c3ccc(F)cc3)c2O[C@H]1CN(C)Cc1ccc(Cl)c(Cl)c1 | -78.4
SMILES | Tg IFNy HTS
Cc1ccccc1-c1cc(O)c2c(c1)CN(CCc1cn[nH]c1)CCO2 | –
COc1ccc(C(=O)N2CCCc3cc(C4=NNC(=O)SC4C)ccc32)cc1OC (stereo not given) | –
O=C(NCc1cc(Cl)c2c(c1)OCCCO2)c1cccc(Nc2ncccn2)c1 | -71
O=C(COC(=O)c1ccc(S(=O)(=O)NCc2ccco2)cc1)c1ccc(Cl)cc1 | –
O=C(Cc1c[nH]c2ccccc12)N1CCC(C2CCCCN(Cc3ccccc3)C2=O)CC1 (stereo not given) | –
CC1CC2(CCN(C(=O)c3csnn3)CC2)c2ccccc21 (stereo not given) | –
Cc1ccc(N2CC3(CCN(C(=O)Nc4ccc(F)cc4)C3)CC2=O)cc1 (stereo not given) | –
COCCn1c(C)c(C)c2cc(NC(=O)c3cn(C)c(=O)c4ccccc34)ccc21 | –
CCc1cc(-c2ccc3c(c2)OCCO3)ccc1NC(C)=O | –
Cc1nnc(SCCC(=O)N(Cc2sccc2C)C2CCCC2)s1 | –
Nc1nnc(CSCc2ccc(Cl)cc2Cl)s1 | –
CCc1ccc(NC(=O)c2c(O)c3cccnc3n(-c3ccc(F)cc3)c2=O)cc1 | –
Cc1ccc(C2c3[nH]c4ccccc4c3CCN2C(=O)c2ccccc2F)cc1 (stereo not given) | -130
CC(C)C[C@H](NC(=O)CNC(=O)c1cc(Cl)ccc1Cl)B(O)O | -79
Cc1nc(-c2cccc(F)c2)sc1CCNC(=O)C(=O)Nc1ccc2c(c1)OCCO2 | –
O=C(CC1Nc2c3ccccc3nc(=S)n2C1=O)NCc1cccs1 (stereo not given) | –
O=c1[nH]c2ccccc2nc1/C=C/c1cccs1 | –
CC(C)CCNC(=O)c1nc(Nc2ccccc2)c2ccccc2n1 | –
COc1ccc(C(=O)N2CCC(c3nc(C(=O)N4CCCC4)c(C)o3)CC2)cc1OC | –
Cc1cc(C(=O)CN2CCC(O)(CN3CCCCC3c3cccnc3)CC2)c(C)s1 (stereo not given) | –
CCCc1oncc1C(=O)N1CCCC(N(C)CCN(C)C)C1 (stereo not given) | –
CSc1nsc(NC(=O)OCc2ccc(Cl)cc2)n1 | –
CCn1ccc2ccc(CCC(=O)NC(C)c3ccccn3)cc21 (stereo not given) | –
C=CCc1c(C)nc2ccc(C(=O)OCC)cc2c1Cl | -102
CCNC(=O)c1noc(-c2cc(C(C)C)c(O)cc2O)c1-c1ccc(CN2CCOCC2)cc1 | -88.4
CC(C)CN1CCN(C)C2(CCN(Cc3cnn(C)c3)CC2)C1=O | –
CCOC(=O)c1c(NC(=O)c2cc(-c3ccccc3)nc3ccc(C)cc23)sc(C)c1C | –
